# In the supplement of paper PMC11732987, “Enantioselective OTUD7B fragment discovery through chemoproteomics screening and high-throughput optimisation” (Communications Chemistry, 2025):
# Unmarked numbers belong to inactive results.
# Assays:
# Experiment in all cases: log2 ratio of Biotin-Ahx-Ub-VS probe labelling (fragment/DMSO); higher = less target engagement (more negative = stronger competition), active = hit call of the paper (q ≤ 0.05, log2 ratio ≤ -1)
# Settings in all cases: compound concentration: 200 uM; treatment time: 3 h
# ALG13 = biological target: T1, ALG13 (UniProt Q9NP73)
# T1 sequence (whole entry): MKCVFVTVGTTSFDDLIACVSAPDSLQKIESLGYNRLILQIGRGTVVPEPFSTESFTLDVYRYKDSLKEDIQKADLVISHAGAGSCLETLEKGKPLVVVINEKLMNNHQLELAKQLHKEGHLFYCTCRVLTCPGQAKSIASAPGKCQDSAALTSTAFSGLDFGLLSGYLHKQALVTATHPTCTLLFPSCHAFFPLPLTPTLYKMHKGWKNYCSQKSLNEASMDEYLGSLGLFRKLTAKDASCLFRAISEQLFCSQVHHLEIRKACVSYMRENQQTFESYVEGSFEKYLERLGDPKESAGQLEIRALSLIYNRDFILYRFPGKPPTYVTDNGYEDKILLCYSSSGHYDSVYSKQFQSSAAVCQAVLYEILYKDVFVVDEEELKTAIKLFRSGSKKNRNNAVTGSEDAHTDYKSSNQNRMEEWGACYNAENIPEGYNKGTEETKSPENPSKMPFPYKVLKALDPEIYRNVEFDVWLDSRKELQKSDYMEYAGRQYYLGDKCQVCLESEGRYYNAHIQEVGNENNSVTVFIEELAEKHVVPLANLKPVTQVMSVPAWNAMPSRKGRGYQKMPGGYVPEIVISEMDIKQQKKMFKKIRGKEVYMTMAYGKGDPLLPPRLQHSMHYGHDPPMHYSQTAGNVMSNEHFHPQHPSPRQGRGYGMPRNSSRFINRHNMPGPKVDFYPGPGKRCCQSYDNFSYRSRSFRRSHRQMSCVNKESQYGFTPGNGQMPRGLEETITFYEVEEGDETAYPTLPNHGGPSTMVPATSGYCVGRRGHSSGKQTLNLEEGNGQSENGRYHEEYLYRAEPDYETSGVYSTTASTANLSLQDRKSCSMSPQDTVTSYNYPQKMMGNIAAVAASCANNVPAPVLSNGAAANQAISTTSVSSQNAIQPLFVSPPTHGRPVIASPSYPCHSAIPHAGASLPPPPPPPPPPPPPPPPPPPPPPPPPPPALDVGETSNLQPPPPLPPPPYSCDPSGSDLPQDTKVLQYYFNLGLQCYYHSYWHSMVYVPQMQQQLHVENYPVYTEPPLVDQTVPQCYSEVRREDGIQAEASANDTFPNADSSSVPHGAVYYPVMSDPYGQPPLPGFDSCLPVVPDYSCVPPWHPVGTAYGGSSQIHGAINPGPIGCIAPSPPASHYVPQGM
# In short: (§1)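 Lysate from HEK293T cells, 495 µg per sample in Tris/CHAPS/IGEPAL buffer with protease inhibitors, was treated for 3 h in triplicate with fragment at 200 µM or vehicle. Biotin-Ahx-Ub-VS was next added at 0.5 µM final for 1 h. The labelled DUBs were enriched with NeutrAvidin, digested with LysC and trypsin, and run by diaPASEF LC-MS/MS, with values given as average log2 fragment/vehicle ratios by unpaired t-test on global-median-normalised Spectronaut quantities of proteins with ≥2 unique peptides.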
# ATXN3 = ATXN3 (UniProt P54252)
# In short: as §1
# BAP1 = biological target: T2, BAP1 (UniProt Q92560)
# T2 sequence (whole entry): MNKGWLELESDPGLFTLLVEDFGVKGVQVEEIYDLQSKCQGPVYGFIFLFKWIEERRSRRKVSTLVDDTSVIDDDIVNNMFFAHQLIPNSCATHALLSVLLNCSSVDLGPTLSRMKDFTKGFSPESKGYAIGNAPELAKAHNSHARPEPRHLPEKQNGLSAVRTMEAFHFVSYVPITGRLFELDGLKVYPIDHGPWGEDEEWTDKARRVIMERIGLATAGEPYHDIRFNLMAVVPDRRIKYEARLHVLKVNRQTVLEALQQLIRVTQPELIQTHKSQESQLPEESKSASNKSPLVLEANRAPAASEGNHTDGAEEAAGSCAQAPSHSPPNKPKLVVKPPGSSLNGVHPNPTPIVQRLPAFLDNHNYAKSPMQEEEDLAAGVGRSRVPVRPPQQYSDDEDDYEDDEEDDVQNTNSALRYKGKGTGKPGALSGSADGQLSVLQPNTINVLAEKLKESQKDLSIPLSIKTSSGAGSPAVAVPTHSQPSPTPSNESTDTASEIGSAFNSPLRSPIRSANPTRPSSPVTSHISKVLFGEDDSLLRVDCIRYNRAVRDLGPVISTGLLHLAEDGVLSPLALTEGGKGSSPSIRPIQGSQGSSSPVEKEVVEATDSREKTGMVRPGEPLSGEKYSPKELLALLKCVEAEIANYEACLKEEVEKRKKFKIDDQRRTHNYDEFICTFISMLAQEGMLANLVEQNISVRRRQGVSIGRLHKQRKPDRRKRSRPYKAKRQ
# In short: as §1
# EIF3F = EIF3F (UniProt O00303)
# In short: as §1
# EIF3H = EIF3H (UniProt O15372)
# In short: as §1
# FAM105A = biological target: T3, FAM105A (UniProt Q9NUU6)
# T3 sequence (whole entry): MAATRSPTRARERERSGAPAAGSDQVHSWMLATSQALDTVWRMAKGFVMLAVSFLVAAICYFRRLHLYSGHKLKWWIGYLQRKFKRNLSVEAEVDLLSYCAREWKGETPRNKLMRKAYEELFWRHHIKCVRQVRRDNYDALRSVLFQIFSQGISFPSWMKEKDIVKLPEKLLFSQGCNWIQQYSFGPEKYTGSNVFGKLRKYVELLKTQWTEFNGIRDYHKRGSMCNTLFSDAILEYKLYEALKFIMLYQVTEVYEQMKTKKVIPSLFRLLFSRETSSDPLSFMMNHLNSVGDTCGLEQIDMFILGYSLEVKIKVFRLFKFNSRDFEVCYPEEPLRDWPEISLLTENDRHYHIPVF
# In short: as §1
# OTUB1 = OTUB1 (UniProt Q96FW1)
# In short: as §1
# OTUD4 = biological target: T4, OTUD4 (UniProt Q01804)
# T4 sequence (whole entry): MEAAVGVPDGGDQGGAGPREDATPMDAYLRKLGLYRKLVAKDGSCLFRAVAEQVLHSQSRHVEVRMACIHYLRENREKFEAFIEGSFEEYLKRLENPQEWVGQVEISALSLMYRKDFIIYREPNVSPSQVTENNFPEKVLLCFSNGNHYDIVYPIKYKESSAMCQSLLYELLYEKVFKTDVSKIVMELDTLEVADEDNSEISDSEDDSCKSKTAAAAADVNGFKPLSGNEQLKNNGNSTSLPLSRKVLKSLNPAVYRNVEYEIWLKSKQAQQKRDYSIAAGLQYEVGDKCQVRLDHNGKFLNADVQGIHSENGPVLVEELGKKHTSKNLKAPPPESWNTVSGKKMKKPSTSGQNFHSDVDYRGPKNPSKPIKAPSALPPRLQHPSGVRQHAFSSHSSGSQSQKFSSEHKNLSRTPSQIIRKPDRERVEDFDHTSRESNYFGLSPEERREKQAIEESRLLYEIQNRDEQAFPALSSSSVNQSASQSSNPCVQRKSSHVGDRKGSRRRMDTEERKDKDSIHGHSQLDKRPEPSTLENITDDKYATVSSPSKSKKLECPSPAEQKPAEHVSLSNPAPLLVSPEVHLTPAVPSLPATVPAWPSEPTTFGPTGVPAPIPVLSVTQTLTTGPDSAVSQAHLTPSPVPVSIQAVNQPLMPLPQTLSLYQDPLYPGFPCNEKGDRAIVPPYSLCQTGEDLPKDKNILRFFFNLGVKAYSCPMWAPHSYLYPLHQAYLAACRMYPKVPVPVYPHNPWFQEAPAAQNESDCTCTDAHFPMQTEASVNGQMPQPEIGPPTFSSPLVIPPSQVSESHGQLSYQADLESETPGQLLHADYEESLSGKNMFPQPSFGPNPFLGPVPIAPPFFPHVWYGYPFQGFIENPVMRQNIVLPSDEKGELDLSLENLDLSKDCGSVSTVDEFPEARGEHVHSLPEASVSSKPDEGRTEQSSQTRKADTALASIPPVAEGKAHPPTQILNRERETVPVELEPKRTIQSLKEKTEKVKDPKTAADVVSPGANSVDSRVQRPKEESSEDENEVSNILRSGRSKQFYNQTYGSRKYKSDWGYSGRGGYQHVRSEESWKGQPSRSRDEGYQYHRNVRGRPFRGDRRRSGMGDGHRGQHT
# In short: as §1
# OTUD5 = biological target: T5, OTUD5 (UniProt Q96G74)
# T5 sequence (whole entry): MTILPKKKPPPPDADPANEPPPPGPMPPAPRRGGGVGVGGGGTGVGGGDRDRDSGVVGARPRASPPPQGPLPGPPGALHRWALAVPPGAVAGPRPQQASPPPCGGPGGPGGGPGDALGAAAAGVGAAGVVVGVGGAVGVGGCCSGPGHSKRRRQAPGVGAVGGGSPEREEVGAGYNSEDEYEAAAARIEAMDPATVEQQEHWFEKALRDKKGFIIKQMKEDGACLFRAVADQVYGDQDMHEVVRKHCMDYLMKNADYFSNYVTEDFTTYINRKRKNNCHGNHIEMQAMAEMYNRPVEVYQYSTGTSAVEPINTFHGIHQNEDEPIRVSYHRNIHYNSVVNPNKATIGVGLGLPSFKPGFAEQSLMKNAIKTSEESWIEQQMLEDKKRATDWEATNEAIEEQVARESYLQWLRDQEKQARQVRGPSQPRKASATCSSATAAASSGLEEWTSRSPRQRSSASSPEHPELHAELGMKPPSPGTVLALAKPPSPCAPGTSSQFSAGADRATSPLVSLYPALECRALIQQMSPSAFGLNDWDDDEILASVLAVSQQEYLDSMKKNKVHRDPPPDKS
# In short: as §1
# EIF3H, sequence (O15372 whole entry): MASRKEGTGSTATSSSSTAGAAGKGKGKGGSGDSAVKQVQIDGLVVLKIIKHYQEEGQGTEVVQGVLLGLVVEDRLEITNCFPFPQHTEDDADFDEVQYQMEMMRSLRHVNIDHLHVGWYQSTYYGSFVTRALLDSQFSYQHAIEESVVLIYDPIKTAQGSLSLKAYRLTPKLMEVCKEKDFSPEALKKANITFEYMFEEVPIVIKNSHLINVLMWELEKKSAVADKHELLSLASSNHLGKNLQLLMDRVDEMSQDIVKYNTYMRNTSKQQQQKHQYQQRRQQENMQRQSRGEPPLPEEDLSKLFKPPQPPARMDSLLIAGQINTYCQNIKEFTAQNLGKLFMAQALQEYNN
# EIF3F, sequence (O00303 whole entry): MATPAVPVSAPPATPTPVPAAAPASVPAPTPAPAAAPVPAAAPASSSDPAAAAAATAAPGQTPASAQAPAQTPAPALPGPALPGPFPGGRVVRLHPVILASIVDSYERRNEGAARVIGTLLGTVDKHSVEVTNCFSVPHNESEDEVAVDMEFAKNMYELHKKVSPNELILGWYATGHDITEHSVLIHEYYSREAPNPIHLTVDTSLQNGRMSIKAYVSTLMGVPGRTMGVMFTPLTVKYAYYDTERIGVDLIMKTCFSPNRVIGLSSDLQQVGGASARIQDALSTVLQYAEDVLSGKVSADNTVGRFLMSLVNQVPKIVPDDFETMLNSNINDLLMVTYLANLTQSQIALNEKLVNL
# ATXN3, sequence (P54252 whole entry): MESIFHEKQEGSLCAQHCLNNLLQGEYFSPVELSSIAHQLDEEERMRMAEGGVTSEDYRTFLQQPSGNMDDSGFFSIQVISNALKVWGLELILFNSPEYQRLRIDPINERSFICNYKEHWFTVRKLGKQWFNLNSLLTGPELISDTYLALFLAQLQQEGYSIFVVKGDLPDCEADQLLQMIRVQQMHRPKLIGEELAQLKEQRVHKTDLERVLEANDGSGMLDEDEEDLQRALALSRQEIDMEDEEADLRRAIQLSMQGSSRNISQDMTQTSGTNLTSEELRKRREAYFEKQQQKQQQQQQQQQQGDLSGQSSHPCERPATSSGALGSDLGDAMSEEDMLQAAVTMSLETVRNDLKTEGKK
# OTUB1, sequence (Q96FW1 whole entry): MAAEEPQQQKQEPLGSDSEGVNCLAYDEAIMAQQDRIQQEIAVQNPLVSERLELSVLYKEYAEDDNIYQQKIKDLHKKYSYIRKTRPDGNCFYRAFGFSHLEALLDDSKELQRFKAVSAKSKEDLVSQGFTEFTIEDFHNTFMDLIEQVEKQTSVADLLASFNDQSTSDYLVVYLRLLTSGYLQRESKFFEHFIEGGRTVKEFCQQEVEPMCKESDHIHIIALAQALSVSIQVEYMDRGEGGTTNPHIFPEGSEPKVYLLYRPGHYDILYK
structure (smiles),measurement,setting,value
O=C(CCl)NC1(c2ccc3c(c2)OCCO3)CCCC1,log2 ratio of Biotin-Ahx-Ub-VS probe labelling,ALG13,-0.035
same,log2 ratio of Biotin-Ahx-Ub-VS probe labelling,ATXN3,-0.252
same,log2 ratio of Biotin-Ahx-Ub-VS probe labelling,BAP1,-1.89 (active)
same,log2 ratio of Biotin-Ahx-Ub-VS probe labelling,EIF3F,-0.19
same,log2 ratio of Biotin-Ahx-Ub-VS probe labelling,EIF3H,-0.051
same,log2 ratio of Biotin-Ahx-Ub-VS probe labelling,FAM105A,0.0394
same,log2 ratio of Biotin-Ahx-Ub-VS probe labelling,OTUB1,-0.359
same,log2 ratio of Biotin-Ahx-Ub-VS probe labelling,OTUD4,-1.1 (active)
same,log2 ratio of Biotin-Ahx-Ub-VS probe labelling,OTUD5,-0.293
